Values without a mark were called inactive. Active and inactive are the calls of the source. Cut-off read from the data, not from the text of the source, unless noted: active = inhibition above about 42%; inactive = the rest.
Assays:
[1] = StAR promoter reporter inhibitors, counter-screen for LRH-1 inverse agonist project, cell-based, luminescence, high throughput (AID 651611; in the data active = inhibition above about 28%); conditions: StAR promoter luciferase reporter counterscreen, at 3.6 µM, hits give high values
[2] = biological target: Nuclear receptor subfamily 5 group A member 2 (Homo sapiens) (UniProt O00482); experiment: NR5A2 activity suppression in reporter cells – cell-based, luminescence, confirmation (AID 651613); conditions: cell-based LRH-1 luciferase reporter, inverse agonism; at 3.6 µM; hits give high values;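 note: HEK293T cells co-transfected with LRH-1 and StAR promoter luciferase reporter; 0% = vehicle wells and 100% = parental cells lacking receptor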
[3] = biological target: Steroidogenic factor 1 (Homo sapiens) (UniProt Q13285); experiment: inverse agonism at SF1 nuclear receptor – cell-based, luminescence, high throughput, counter-screen for LRH-1 inverse agonist project (AID 651614; in the data active = inhibition above about 44%;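 note: cells cotransfected with StAR promoter reporter and SF1 expression vector; 0% = vehicle on cells with receptor and 100% = vehicle on cells lacking receptor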); conditions: cell-based SF1 luciferase reporter, at 3.6 µM, hits give high values
[4] = compounds suppressing VP16-driven luciferase signal – cell-based, luminescence, high throughput, counter-screen for LRH-1 inverse agonist project (AID 651615; in the data active = inhibition above about 33%); conditions: Gal4-VP16 luciferase reporter cells, at 3.6 µM, hits give high values

Nuclear receptor subfamily 5 group A member 2 (Homo sapiens), sequence (O00482 whole entry, looked up): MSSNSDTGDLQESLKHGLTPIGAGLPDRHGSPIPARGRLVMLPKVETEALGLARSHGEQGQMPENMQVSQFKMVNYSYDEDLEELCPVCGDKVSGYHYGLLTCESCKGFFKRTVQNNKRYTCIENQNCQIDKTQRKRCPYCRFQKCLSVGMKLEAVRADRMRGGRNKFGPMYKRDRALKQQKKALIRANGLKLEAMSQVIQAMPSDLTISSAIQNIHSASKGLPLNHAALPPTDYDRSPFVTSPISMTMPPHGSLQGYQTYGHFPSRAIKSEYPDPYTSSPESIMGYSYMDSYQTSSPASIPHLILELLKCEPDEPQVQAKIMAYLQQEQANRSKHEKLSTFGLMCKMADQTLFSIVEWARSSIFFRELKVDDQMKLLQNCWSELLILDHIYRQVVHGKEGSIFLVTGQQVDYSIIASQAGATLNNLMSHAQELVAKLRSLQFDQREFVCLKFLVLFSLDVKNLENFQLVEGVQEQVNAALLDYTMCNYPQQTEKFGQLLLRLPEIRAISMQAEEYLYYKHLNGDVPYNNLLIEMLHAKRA
Steroidogenic factor 1 (Homo sapiens), sequence (Q13285 whole entry, looked up, the tested form may be a part): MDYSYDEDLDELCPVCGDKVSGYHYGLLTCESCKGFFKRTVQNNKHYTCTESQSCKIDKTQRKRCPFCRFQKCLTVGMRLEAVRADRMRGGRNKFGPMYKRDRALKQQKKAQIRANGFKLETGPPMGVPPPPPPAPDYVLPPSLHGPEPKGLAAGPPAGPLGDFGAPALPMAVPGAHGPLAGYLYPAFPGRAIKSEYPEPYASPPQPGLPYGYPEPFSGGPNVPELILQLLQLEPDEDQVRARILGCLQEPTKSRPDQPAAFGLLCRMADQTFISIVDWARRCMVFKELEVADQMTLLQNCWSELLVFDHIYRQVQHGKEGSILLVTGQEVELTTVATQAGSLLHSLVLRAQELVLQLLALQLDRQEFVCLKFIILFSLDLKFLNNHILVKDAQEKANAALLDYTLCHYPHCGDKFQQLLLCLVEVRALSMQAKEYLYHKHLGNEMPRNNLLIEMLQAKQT

| SMILES | inhibition [1] | inhibition [2] | inhibition [3] | inhibition [4] |
| --- | --- | --- | --- | --- |
| CCn1cc(CN(C)S(=O)(=O)c2ccc3ccccc3c2)c(C)n1 | -0.8% | 50.9% (active) | 52.5% (active) | 40.2% (active) |
| COc1ccc(/C=C/C(=O)c2cc(F)ccc2OC(=O)c2ccccc2C)cc1OC | 52.9% (active) | 41.1% | 44.9% (active) | 40.4% (active) |
| CCC1CCCCN1C(=O)c1ccc([N+](=O)[O-])o1 (stereo not drawn) | 0.98% | 47.5% (active) | 46.7% (active) | 3.65% |
| O=C(Nc1ccc2oc(-c3ccccc3F)nc2c1)c1ccc([N+](=O)[O-])o1 | -5.27% | 46% (active) | 56% (active) | -24.7% |
| CCOC(=O)c1cnc(-n2nc(C)cc2C)nc1NC1CCCC1 | 0.01% | 56.9% (active) | 52.4% (active) | 9.25% |
| CCC(=O)Nc1nnc(SCC(=O)NCCc2ccc(OC)c(OC)c2)s1 | 12.9% | 55.6% (active) | 57.3% (active) | -15.4% |
| CCc1c(O)nc(SCC(=O)Nc2ccccc2C)n(-c2ccc(C)cc2)c1=O | 14.4% | 56.4% (active) | 66% (active) | -1.84% |
| O=c1c2ccc(Cl)cc2nc(-c2cccc(C(F)(F)F)c2)n1O | 26.8% | 42.6% (active) | 35.4% | 46.2% (active) |
| O=C(COC(=O)c1ccccc1O)Nc1ccc(N2CCOCC2)cc1 | 0.71% | 59.3% (active) | 60.4% (active) | -1.07% |
| Cc1cccc(CN2C(=O)CSc3ccc(C(=O)NC4CC4)cc32)c1 | 10.4% | 62.2% (active) | 51.8% (active) | -6.63% |
| COc1ccc(/C=N/NC(=O)c2[nH]c3ccc(Br)cc3c2-c2ccccc2)cc1 | 62.3% (active) | 42.6% (active) | 50.7% (active) | 32.6% (active) |
| Cc1cc2ccccn2c1C(=O)c1ccc([N+](=O)[O-])o1 | 41% (active) | 68.3% (active) | 62.2% (active) | -0.71% |
| N#CC1=C(N)C(C#N)(C#N)[C@H](c2c(F)cccc2F)[C@H]2CC3(CC=C12)OCCO3 | 16.1% | 60.9% (active) | 54% (active) | 17.2% |
| Cc1onc(-c2ccccc2Cl)c1-c1nc(-c2ccncc2)no1 | 7.38% | 58.1% (active) | 52.9% (active) | 18.2% |
| CCCCc1c(O)nc(SCC(=O)Nc2ccc(OC)cc2)n(-c2ccc(C)c(C)c2)c1=O | 24% | 60% (active) | 51% (active) | -5.8% |
| COc1ccc(CCNC(=O)CSc2nc3[nH]ncc3c(=O)n2-c2ccc(C)c(Cl)c2)cc1OC | 13.2% | 61.3% (active) | 56.5% (active) | -6.41% |
| Cc1c(Cl)cccc1NC(=O)CSc1nc2ncc(Cl)cc2[nH]1 | 18.2% | 69% (active) | 58% (active) | 1.96% |
